These results are taken from PubChem BioAssay AID434970 (Sanford-Burnham Center for Chemical Genomics, 2010).

About 310 (2.8%) of roughly 11,000 compounds were called active. Cut-off read from the data, not from the text of the source: active = activity change below about -85%; inactive = the rest. This excerpt belongs to a sample that is enriched for actives.

The test system of this assay is intestinal alkaline phosphatase [Mus musculus]. The assay can be described thus: activators of mouse IAP, confirmation, biochemical, luminescence, single concentration (AID 434970). The following applies: purified mouse IAP, CDP-Star luminescence, 30 min, at 10 µM; activation factor: measured here: IAP activation factor, stronger effect = higher value; activity change, negative = activation: stronger effect = lower value.
Take `Cc1cccc(-n2nnc(C(=O)NC3CCCc4ccccc43)c2N)c1` (stereo not given): the activation factor amounted to 1.01 and the activity change, negative = activation was -1.4% (inactive).
As to `NC(=O)c1c(NC(=O)CSc2nnc(-c3ccco3)n2-c2ccccc2)sc2c1CCC2`, the activation factor worked out at 0.759 and the activity change, negative = activation is 24.1% (inactive).
On to `Cc1c(C(=O)Nc2ccc(Cl)cc2)c2ccccn2c1C(=O)c1ccccc1`, for which the activation factor was 1.02 and the activity change, negative = activation was -1.8% (inactive).
Take `CC1(C)CC2CC(C)(CN2C(=O)CN2C(=O)c3ccccc3C2=O)C1` (stereo not given): the activation factor is 1.09 and the activity change, negative = activation is -8.65% (inactive).
Regarding `COc1ccc(C(c2nnnn2CS(=O)(=O)c2ccc(C)cc2)N2CCN(c3ncccn3)CC2)cc1` (stereo not given), the activation factor turned out to be 0.922 and the activity change, negative = activation is 7.75% (inactive).
The like results for `C=CCNC(=O)c1nc2ccccc2s1` were, in that order, 0.92 and 8% (inactive).
`COc1cccc(NS(=O)(=O)Cc2ccccc2)c1`: the activation factor is 0.904 and the activity change, negative = activation was 9.6% (inactive).
On to `COc1ccc(C(=O)NNC(=S)NC(=O)c2cc(-c3ccccc3)nc3ccccc23)cc1`, for which the activation factor was determined as 0.848 and the activity change, negative = activation is 15.2% (inactive).
As to `COc1cc(OC)c(C2N(c3ccccn3)C(=O)C3CCCN32)cc1OC` (stereo not given), the activation factor amounted to 1.11 and the activity change, negative = activation is -10.6% (inactive).
The like results for `CCOc1ccc(Br)cc1S(=O)(=O)Nc1ccccc1N1CCOCC1` were, in that order, 0.919 and 8.1% (inactive).
For `O=C(C[C@H]1C[C@H](C(=O)N2CCOCC2)[C@@]2(CCC3CCCC3)c3[nH]c4cc(-c5ccco5)ccc4c3CCN2C1=O)NCCc1ccccn1` the same measures were 1.17 and -17.2% (inactive).
The like results for `Cc1cccc(-n2c(SCC(=O)Nc3ccc4c(c3)OCO4)nnc2-c2ccoc2C)c1` were, in that order, 1.03 and -2.65% (inactive).
For the compound `CCOC(=O)C1=CN(Cc2cccc(F)c2)S(=O)(=O)NC1c1ccc(Br)cc1F` (stereo not given), the activation factor came out at 0.921 and the activity change, negative = activation was 7.85% (inactive).
The like results for `O=C(Nc1cccc(-c2cccc(Cl)c2)c1)C1CCN(Cc2ccc(CO)o2)CC1` were, in that order, 2.61 and -161% (active).
For `COc1ccc(OC)c(S(=O)(=O)n2ccnc2C)c1` the same measures were 0.998 and 0.15% (inactive).
Turning to `O=C1CN(c2ccccc2F)C(=O)CN1c1ccccc1F`, the activation factor stood at 1.01 and the activity change, negative = activation was -1.1% (inactive).
With `Cc1ccc(Cl)cc1NC(=S)NCCCSC1CCCCC1`, the activation factor was 1.29 and the activity change, negative = activation is -28.8% (inactive).
Turning to `Nc1ncnc2c1ncn2[C@@H]1O[C@H](CNS(=O)(=O)c2cc(S(=O)(=O)c3ccccc3)cs2)[C@@H](O)[C@H]1O`, the activation factor came out at 1.08 and the activity change, negative = activation is -7.65% (inactive).
The like results for `COC(=O)[C@H](CCSC)NC(=O)Cn1cnc(C(=O)Nc2ccc(C)c(C)c2)n1` were, in that order, 0.956 and 4.35% (inactive).
In the case of `O=C(c1ccc[nH]1)N1O[C@@H]2C=C[C@H]1C2`, the activation factor is 0.951 and the activity change, negative = activation was 4.9% (inactive).
With `COc1ccc(Cl)cc1NC(=O)CN1CCC(n2nnc3ccccc32)CC1`, the activation factor was 0.96 and the activity change, negative = activation was 4.05% (inactive).
With `COc1ccc(C2C(C(=O)Nc3ccccc3)=C(C)N=C3SCC(=O)N32)cc1` (stereo not given), the activation factor turned out to be 0.843 and the activity change, negative = activation is 15.7% (inactive).
The like results for `Cc1ccc(NC(=S)NC2CCCCC2)cc1S(=O)(=O)N(C)C` were, in that order, 1.3 and -29.9% (inactive).
The like results for `Cc1ccc(Nc2c3c(nc4ncnn24)CC(C)CC3)cc1` (stereo not given) were, in that order, 1.02 and -2.1% (inactive).
Regarding `Cc1ccc(SCc2nc3ccccc3n2CC(=O)Nc2ccccc2)cc1`, the activation factor came out at 1.56 and the activity change, negative = activation is -56% (inactive).
For `CCOC(=O)C1=CN(Cc2ccco2)S(=O)(=O)NC1c1cccc(OC)c1` (stereo not given) the same measures were 0.986 and 1.35% (inactive).
`CCN(CC)S(=O)(=O)c1cccc(NC(=O)Nc2cccc(C(F)(F)F)c2)c1`: the activation factor was 4.57 and the activity change, negative = activation is -357% (active).
The like results for `COc1ccc(C(c2nnnn2Cc2cccs2)N2CCN(c3ccc(F)cc3)CC2)cc1OC` (stereo not given) were, in that order, 0.985 and 1.5% (inactive).
As to `O=C(NN1C(=O)CSC1=S)C(=O)NN1C(=O)CSC1=S`, the activation factor stood at 0.0825 and the activity change, negative = activation was 91.8% (inactive).
The like results for `CCOC(=O)/C=C(\C)Nc1cc(C)nn1-c1ccccc1` were, in that order, 1.04 and -4.05% (inactive).
The like results for `NC(=O)CSc1nnc(-c2ccncc2)n1CCc1ccccc1` were, in that order, 1.05 and -5.05% (inactive).
The like results for `O=C(CSc1nnc(-c2cccs2)n1-c1cccc(Cl)c1)c1cccc2c1OCCO2` were, in that order, 0.901 and 9.9% (inactive).
`Cc1c(Cl)cccc1NC(=S)NCCC(C)C`: the activation factor was determined as 1.19 and the activity change, negative = activation is -19.2% (inactive).
`C[C@H](CO)N1C[C@H](C)[C@@H](CN(C)S(=O)(=O)c2cccs2)Oc2ccc(NC(=O)Nc3ccc4c(c3)OCO4)cc2C1=O`: the activation factor was 1.88 and the activity change, negative = activation is -87.5% (inactive).
For `CCn1cc(CN2CCC(C(=O)Nc3cccc(-c4cccc(F)c4)c3)CC2)cn1` the same measures were 2.66 and -166% (active).
For `CCOC(=O)/C(C#N)=C\c1ccco1` the same measures were 1.12 and -11.7% (inactive).
For `Cc1ccc2[nH]c3c(NCc4ccccc4)ncnc3c2c1`, the activation factor worked out at 2.49 and the activity change, negative = activation is -149% (active).
For `COc1ccc(-c2nnc(SCC(=O)N3CCOCC3)n2C)cc1OC` the same measures were 1.07 and -7.45% (inactive).
As for `CCOC(=O)N1CCN(C(=O)Nc2ccc(Cl)cc2Cl)CC1`, the activation factor was 1.02 and the activity change, negative = activation is -1.6% (inactive).
For `Cc1onc(-c2ccccc2)c1C(=O)Nc1nc2c(s1)C(=O)CC(C)(C)C2` the same measures were 0.877 and 12.2% (inactive).
For the compound `Cc1cc(Cn2nc(-c3ccccc3)cc2C(=O)NCc2cccc(Br)c2)on1`, the activation factor amounted to 3.29 and the activity change, negative = activation was -230% (active).
For `COc1cccc(-c2csc(NC(=O)Nc3ccccc3)n2)c1` the same measures were 2.11 and -111% (active).
The like results for `CC(C)C(=O)Nc1cccc(C(=O)Nc2ccc3c(c2)OCO3)c1` were, in that order, 0.972 and 2.8% (inactive).
On to `COc1ccc(OC)c(S(=O)(=O)n2nc(C)cc2C)c1`, for which the activation factor stood at 1.08 and the activity change, negative = activation was -7.9% (inactive).
In the case of `COc1ccc(C2CC(c3cccc(Cl)c3)=NN2c2ccc(S(N)(=O)=O)cc2)cc1` (stereo not given), the activation factor was found to be 1.79 and the activity change, negative = activation is -78.7% (inactive).
The like results for `CC[C@]1(C(=O)OC)[C@H]2C(=O)N(C)C(=O)[C@H]2[C@H]2CN=C(SCc3ccc(C#N)cc3)N21` were, in that order, 1.07 and -6.55% (inactive).
As for `COc1cccc(C(C)NC(=O)Nc2cccc(C(F)(F)F)c2)c1` (stereo not given), the activation factor was determined as 3.84 and the activity change, negative = activation was -284% (active).
For the compound `CC(=O)NC1CC2CCCC(C1)N2C(=O)Nc1ccc(Cl)c(C(F)(F)F)c1` (stereo not given), the activation factor is 1.13 and the activity change, negative = activation is -13% (inactive).
As to `S=C(NCc1ccccc1)NC1CCSc2ccccc21` (stereo not given), the activation factor stood at 2.51 and the activity change, negative = activation was -151% (active).
As to `COc1cc(OC)cc(C(=O)Nc2c(F)cccc2F)c1`, the activation factor came out at 1.02 and the activity change, negative = activation is -1.9% (inactive).
